An excerpt weighted towards active compounds, which were near 6.9% of everything screened.
PLK1 PBD block: qHTS for Inhibitors of PLK1-PDB (polo-like kinase 1 - polo-box domain): Primary Screen. Plk1 PBD binding of FITC phosphopeptide, fluorescence polarization. Potency, µM, actives largely listed as inhibitors. actives 2.8% (n = 360,000). AID 720504, 2013; also: series mostly up to about 57 µM; nearly all actives have a fitted effect of over 65% in size
VDR inhibitor: Inhibitors of the vitamin D receptor (VDR): qHTS | VDR-SRC2-3 peptide fluorescence polarization, 2 h | Vitamin D3 receptor (Homo sapiens), P11473 | Potency, µM, most hits filed as inhibitors | AID 504847, 2011 | actives 0.93% (n = 400,000)
Target sequence (P11473 whole entry, looked up): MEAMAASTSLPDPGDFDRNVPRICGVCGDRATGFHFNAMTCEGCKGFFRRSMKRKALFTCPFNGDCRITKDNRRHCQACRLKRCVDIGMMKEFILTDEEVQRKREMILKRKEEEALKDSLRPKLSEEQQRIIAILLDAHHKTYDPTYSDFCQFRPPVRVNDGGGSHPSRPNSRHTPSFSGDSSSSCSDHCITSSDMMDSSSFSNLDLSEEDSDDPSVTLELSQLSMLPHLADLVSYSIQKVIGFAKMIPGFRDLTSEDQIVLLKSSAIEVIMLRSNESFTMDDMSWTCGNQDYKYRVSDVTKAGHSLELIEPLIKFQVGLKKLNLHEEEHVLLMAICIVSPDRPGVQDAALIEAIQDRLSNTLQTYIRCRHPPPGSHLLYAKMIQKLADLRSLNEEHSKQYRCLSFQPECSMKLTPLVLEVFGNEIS
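Compounds are added to VDR with labelled SRC2-3 coactivator peptide and held 2 h at room temperature. Inhibition of the VDR–peptide interaction is then read as a change in fluorescence polarization.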
L3MBTL1 inh: qHTS Assay for the Inhibitors of L3MBTL1. actives 0.66% (n = 230,000). Lethal(3)malignant brain tumor-like protein 1 (Homo sapiens), Q9Y468. Potency, µM (highest dose often 57.1 µM), hits mostly inhibitors. AlphaScreen L3MBTL1–H3K9me1 peptide binding; also: nearly all actives have a fitted effect of over 60% in size
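Displacement of a biotinylated histone H3(1-15) peptide monomethylated at Lys9 (75 nM) from L3MBTL1 (50 nM) was measured by AlphaScreen after a 30 min room-temperature compound incubation; cefsulodin titration served as intraplate control.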
JMJD2A Tudor inh: qHTS Assay for Inhibitors of JMJD2A-Tudor Domain. AlphaScreen JMJD2A-Tudor / H3K4me3 peptide binding. Potency, µM (titrated, usually from 114 µM), hits mostly inhibitors. actives 4.4% (n = 390,000). AID 504339, 2011; also: nearly all actives have a fitted effect of over 50% in size
HP1b chromo inh: HTS for Inhibitors of HP1-beta Chromodomain Interactions with Methylated Histone Tails; Chromobox protein homolog 1 (Homo sapiens), P83916; AlphaScreen HP1-beta / biotin-H3K9me3 peptide binding; Potency, µM (doses to about 114 µM), most hits filed as inhibitors; actives 0.56% (n = 390,000); AID 540317, 2011; also: nearly all actives have a fitted effect of over 70% in size
Target sequence (P83916 whole entry, looked up): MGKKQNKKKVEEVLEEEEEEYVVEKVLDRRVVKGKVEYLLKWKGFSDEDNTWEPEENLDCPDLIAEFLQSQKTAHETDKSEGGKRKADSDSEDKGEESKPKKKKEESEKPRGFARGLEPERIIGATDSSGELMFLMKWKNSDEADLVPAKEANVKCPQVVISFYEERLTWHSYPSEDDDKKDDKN
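AlphaScreen: HP1-beta (50 nM) preformed 30 min with biotin-H3(1-18)K9me3 peptide (50 nM) in PBS pH 7.4, 0.01% Tween-20. Compound added for 30 min at RT, then streptavidin donor/nickel chelate acceptor beads (10 ug/mL) for 30 min.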
BAZ2B block: qHTS Assay for Inhibitors of BAZ2B; Potency, µM (titrated, usually from 114 µM), most hits filed as inhibitors; Bromodomain adjacent to zinc finger domain protein 2B (Homo sapiens), Q9UIF8; AlphaScreen BAZ2B-H3K14Ac peptide displacement; actives 4.4% (n = 360,000); also: nearly all actives have a fitted effect of over 60% in size
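Multi-concentration screen (max 110 uM) measuring displacement of acetylated histone H3 peptide from BAZ2B by AlphaScreen, using 50 nM protein, 50 nM peptide and 10 ug/mL streptavidin donor plus Ni-chelate acceptor beads.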
A number is an active result; n = inactive; u = inconclusive; x = no result shown; [ ] = another dose, or the depositor's remark. Calls follow the shape of the dose curve; as a rule, active = well fitted curve in the direction sought with a large enough effect; inconclusive = small, poorly fitted or top-dose-only effect, or another doubt; inactive = no such curve, though single readings can be large; an effect the other way counts as inactive or inconclusive.

SMILES	PLK1 PBD block	VDR inhibitor	L3MBTL1 inh	JMJD2A Tudor inh	HP1b chromo inh	BAZ2B block
COCCN1C(=O)NC(=O)/C(=C\c2ccc(Br)cc2)C1=O	5.3µM	u	n	u	n	n
O=C(O)CP(=O)(O)c1ccc(Cl)cc1	n	n	n	40µM	n	n
CN(C)c1ccc(/C=C2/C(=O)NC(=O)N(CCc3ccc(F)cc3)C2=O)cc1	6µM	u	n	28µM	n	u
Cc1cccc(N2C(=O)/C(=C/c3ccc(CN(CCC#N)S(C)(=O)=O)o3)C(=O)NC2=S)c1	7.5µM	u	x	50µM	u	50µM
Cc1cc(C)c(C(=O)CN2CCOCC2)c(C)c1	n	28µM	n	u	n	n
Cc1cc([N+](=O)[O-])c(Cl)cc1NC(=O)C(C)C	n	n	n	n	n	n
O=c1[nH]c(O)c(N=Nc2cc([N+](=O)[O-])ccc2O)c(=O)[nH]1	n	n	n	89µM	u	50µM
CN(C)c1ccc(/C=C2\C(=O)NC(=O)N(Cc3ccc(F)cc3)C2=O)cc1	1.2µM	n	x	n	n	n
O=C(O)CCCC[C@@H]1SC[C@@H]2NC(=O)N[C@@H]21	n	u	x	u	n	x
COc1ccc2[nH]c3c(c2c1)CCN1C(=O)C(CC(=O)NCc2cccc(C(F)(F)F)c2)C[C@H](C(=O)N2CCCCC2)[C@@]31C (some centres not stated)	n	n	n	u	n	x
O=C1NC(=O)N(CCc2ccc(F)cc2)C(=O)/C1=C\C=C\c1ccccc1	u	u	x	n	n	n
C=CCN1C(=O)NC(=O)/C(=C/C=C/c2ccccc2)C1=O	u	u	x	n	u	u
O=C(O)C1CN(CP(=O)(O)O)CCN1 (configuration not stated)	x	n	x	x	x	x
CC1OC(=O)C(C(C)C)NC(=O)C(C(C)C)OC(=O)C(C(C)C)NC(=O)C(C)OC(=O)C(C(C)C)NC(=O)C(C(C)C)OC(=O)C(C(C)C)NC(=O)C(C)OC(=O)C(C(C)C)NC(=O)C(C(C)C)OC(=O)C(C(C)C)NC1=O (configuration not stated)	x	n	x	x	x	x
CCOc1cc(/C=C2\C(=O)NC(=O)N(CCc3ccc(F)cc3)C2=O)ccc1O	1.7µM	u	x	n	n	n
CCCCOP(=O)(OCCCC)C(Nc1ccc(C(=O)OCC)cc1)c1ccncc1 (configuration not stated)	n	n	x	n	n	n
CCCCC/C=C\C=C\[C@H](CCCCCCCC(=O)O)OO	x	n	x	x	x	x
COc1ccccc1N1C(=O)NC(=O)/C(=C/c2ccc3c(c2)Cc2ccccc2-3)C1=O	5.3µM	u	n	79µM	n	50µM
CC[C@]12C=CCN3CC[C@@]4(c5ccc(OC)cc5N(C)[C@H]4[C@@](O)(C(=O)OC)[C@@H]1OC(C)=O)C32 (some centres not stated)	x	n	x	x	x	x
COc1ccc(CCNC(=O)CCc2c(C)nc3c(-c4ccc(F)cc4)c(C)nn3c2C)cc1OC	x	n	x	n	n	n
COc1ccc(NC2=NC(C)(C)CS2)cc1	21µM	n	n	n	n	n
CNc1cc(Cl)c2nonc2c1[N+](=O)[O-]	8.4µM	35µM	n	n	n	n
O=C(Cc1ccccc1)OCCN1CCCCC1	n	n	n	n	n	n
CCCCCCCSc1cc(OC)c(CCN(C)C)cc1OC	n	n	u	35µM	u	25µM
O=C1CN(C(=O)COC(=O)Cc2ccccc2)c2ccccc2N1	30µM	n	n	n	n	n
SMILES	PLK1 PBD block	VDR inhibitor	L3MBTL1 inh	JMJD2A Tudor inh	HP1b chromo inh	BAZ2B block
c1ccc2c(CCNC3CCCCC3)c[nH]c2c1	n	n	n	32µM	79µM	u
O=[N+]([O-])c1ccc(Nc2ccccc2)cc1	n	n	n	n	n	n
CN1CC[C@@]2(CCCN(C(=O)c3csnn3)C2)C1	x	45µM	x	x	x	x
c1ccc(Nc2ccc(Nc3ccccc3)cc2)cc1	n	n	u	20µM	u	28µM
Cc1ccc(-c2cn3c(=S)[nH]nc3s2)cc1	n	n	n	0.71µM	71µM	79µM
COc1ccc2[nH]c(C)c(CCNCc3cn(C)c4ccccc34)c2c1	n	n	u	3.2µM	n	18µM
S=C1Nc2ccccc2Sc2ccccc21	27µM	n	n	n	u	u
COc1ccc(CCNC(=O)CCS(=O)(=O)c2ccc3c(c2)oc(=O)n3C)cc1OC	n	n	x	n	n	n
CSc1ccc(C(=O)C2CCCN(Cc3cc4ccccc4[nH]3)C2)cc1 (configuration not stated)	30µM	89µM	n	11µM	u	20µM
N#CC(C#N)=C(C#N)c1ccc(Nc2ccccc2)cc1	n	50µM	n[2.29 µM]	u	u	n
Clc1cccc(CNCCc2c[nH]c3ccccc23)c1	n	n	x	7.1µM	u	50µM
COc1ccccc1NC(=O)CCn1cnc2onc(-c3ccc(F)cc3)c2c1=O	x	n	x	n	n	n
COC(=O)C(C#N)C(c1cccnc1)c1c(C)[nH][nH]c1=O (configuration not stated)	u	n	x	n	n	n
CCCCCCCCCCCCCC(=O)OC1C(C)[C@@]2(O)C(C=C(CO)C[C@]3(O)C(=O)C(C)=C[C@H]23)[C@@H]2C(C)(C)[C@]12OC(C)=O (some centres not stated)	x	n	x	x	x	x
CN(C(=O)Cc1ccc(Cl)c(Cl)c1)C(CN1CCCC1)c1cccc(N=C=S)c1 (configuration not stated)	x	n	x	x	x	x
Cc1ccc(N2C(=O)/C(=C/c3ccc(CN(CCC#N)S(C)(=O)=O)o3)C(=O)NC2=S)cc1C	x	x	u	x	x	40µM
Cc1noc(C)c1C(=O)N1CCC[C@@]2(CCN(CC(C)C)C2)C1	x	n	x	x	x	x
COC(=O)c1ccc(C(c2c(C)[nH][nH]c2=O)c2c(C)[nH][nH]c2=O)cc1	21µM	u	x	n	n	n
O=C1NC(=O)N(c2ccc(Cl)cc2)C(=O)/C1=C\c1ccc(Sc2nc3ccccc3[nH]2)o1	3.8µM	n	u	10µM	40µM	28µM
O=C(CN1CCOCC1)c1ccc2cc[nH]c2c1	n	n	n	n	n	n
CCOC(OCC)P(=O)(O)CCCN	x	n	x	x	x	x
O=C1NC(=O)C(Nc2ccc(Cl)c(Cl)c2)C(=O)N1	n	40µM	x	32µM	n	x
O=C1NC(=S)NC(=O)C1Nc1ccc(Cl)cc1	3µM	u	x	u	n	x

Source: PubChem BioAssay
